Reference: PubChem BioAssay AID1159580 (chemical genetic matrix, 2015)
The whole screen tested about 5,500 compounds, of which about 2,000 (36%) were called active. Inconclusive results (about 18%) are left out. This is one part of the list. Unmarked numbers belong to inactive results. No stated cut-off is given here; in the data, active means normalized growth mostly below about 0.91 (no sharp cut-off); inconclusive means no clear call, values can overlap the other calls; inactive means mostly above about 0.92.

Assay: chemical genetic growth profiling, strain panel (AID 1159580);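 further: tested at 20 µM; growth read once vehicle control cultures reached saturation at 30 °C; 1 = growth at the plate median or of vehicle wells; lower values mean less growth of the strain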
Details: S. cerevisiae deletion strains, growth OD
[1] = locus YAL040C, strain CLN3, active compounds read low
[2] = locus YCL061C, strain MRC1 (second series), active compounds read low
[3] = locus YDR363W, strain ESC2, active compounds read low
[4] = locus YER002W, strain NOP16, active compounds read low
[5] = locus YNL175C, strain NOP13, active compounds read low
[6] = locus YNL197C, strain WHI3, active compounds read low
[7] = locus YNL224C, strain SQS1, active compounds read low
[8] = locus YOR083W, strain WHI5 (second series), active compounds read low
[9] = locus YPL055C, strain LGE1, active compounds read low
[10] = locus YPL241C, strain CIN2, active compounds read low
[11] = locus YMR307W, strain GAS1, active compounds read low

Compound | normalized growth (locus YAL013W, strain DEP1, active compounds read low) | normalized growth [1] | normalized growth [2] | normalized growth [3] | normalized growth [4] | normalized growth (locus YNL153C, strain GIM3, active compounds read low) | normalized growth [5] | normalized growth [6] | normalized growth [7] | normalized growth [8] | normalized growth [9] | normalized growth [10] | normalized growth (locus YJR075W, strain HOC1, active compounds read low) | normalized growth [11] | normalized growth (locus YDR150W, strain NUM1, active compounds read low) | normalized growth (locus YGR078C, strain PAC10, active compounds read low) | normalized growth (locus YNL128W, strain TEP1, active compounds read low) | normalized growth (locus YNL322C, strain KRE1, active compounds read low)
N#Cc1c(-c2ccccc2)no[n+]1[O-] | 0.942 | 0.674 (active) | 0.995 | 1 | 0.85 (active) | 0.515 (active) | 0.774 (active) | 0.902 | 0.926 | 0.253 (active) | 0.953 | 1 | – | – | – | – | – | –
Cc1ccc(O)c(N=Nc2ccccc2)n1 | – | 0.96 | 0.934 (active) | 0.896 | 1.03 | – | 0.985 | 0.977 | 0.993 | 0.738 (active) | 0.425 (active) | – | 0.855 (active) | 0.984 | – | – | – | –
NC1CCN(c2cccc(Cl)n2)CC1 | – | 1.01 | 1 | 1.01 | 0.991 | – | 0.991 | 1 | 1.01 | 0.991 | – | 1 | – | 1.02 | 1.01 | 1.01 | 1.01 | 0.984
